Where “and” joins values, the source holds several entries; their conditions need not be identical. Equal values may be shown once. Records with an inconclusive call do not appear. Calls of active or inactive are those of the source. Unless noted, calls come from the whole dose curve; as a rule, active = well fitted curve in the direction sought with a large enough effect; inconclusive = small, poorly fitted or top-dose-only effect, or another doubt; inactive = no such curve, though single readings can be large; an effect the other way counts as inactive or inconclusive.
Legend:
[1] = Cell Viability - N2a (AID 540); settings: N2a mouse neuroblastoma cell viability; activity change, negative = cytotoxicity: at 92.2 µM (top of the series);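 note: plate controls were DMSO alone for no effect and tamoxifen control for full effect; nearly all actives have a fitted effect of over 45% in size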
Procedure, shortened: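 Mouse neuroblastoma N2a cells, 1500/well, exposed to compounds 40 h at 37 °C in complete medium. Viability measured as cellular ATP by CellTiter-Glo luminescence; AC50 from Hill fits of concentration-response.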

[2] = Cell Viability - H-4-II-E (AID 543); note: % is set by controls: 0 for no effect and ±100 for the full control effect; nearly all actives have a fitted effect of over 35% in size
Procedure, shortened: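 Rat hepatoma H-4-II-E cells, 1500 per well, treated 40 h at 37 °C in complete medium. Cellular ATP read by CellTiter-Glo luminescence; AC50 from Hill fits of concentration-response.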

[3] = Cellular Toxicity (caspase-3) Mesangial (AID 660);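 note: combined caspase 3 and 7 activity read by Caspase-Glo luminescence; cells exposed to compound for 16 h before the caspase read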
Procedure, shortened: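 Human renal glomerular mesangial cells, 1000/well, 5 h at 37 C before 16 h compound treatment. Caspase-Glo 3/7 luminescence after 20 min; normalized to DMSO and 100 uM tamoxifen, AC50 from Hill fit.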

[4] = Cellular Toxicity (caspase-3) NIH 3T3 (AID 666);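 note: caspase signal read after 16 h compound exposure; 0% = DMSO basal and 100% = 100 µM tamoxifen stimulation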
Procedure, shortened: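 Mouse NIH 3T3 fibroblasts (1000/well) treated 16 h at 37 C; caspase-3/7 activity measured by Caspase-Glo 3/7 luminescence after 20 min. Normalized to DMSO and 100 uM tamoxifen; AC50 from Hill fits.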

[5] = molecular target: Cytochrome P450 3A4 (Homo sapiens) (UniProt P08684); experiment: qHTS Assay for Inhibitors and Substrates of Cytochrome P450 3A4 (AID 884); note: % is set by controls: 0 for no effect and ±100 for the full control effect; nearly all actives have a fitted effect of over 50% in size
Procedure, shortened: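 20 nM human CYP3A4 with 25 uM Luciferin-PPXE (at KM) in 200 mM KPO4, preincubated 10 min with compound; NADPH regeneration started a 60 min RT reaction. Luciferin detected by luminescence, normalized to 57 uM ketoconazole as full inhibition.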

[6] = MultiTox-Fluor Cytotoxicity Assay - LYMP1-002 - Dead Cells (AID 960);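 note: 0% = DMSO and 100% = tetraoctylammonium bromide; nearly all actives have a fitted effect of over 60% in size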
Procedure, shortened: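 Human lymphoblastoid LYMP1-002 cells, 2500/well, treated 16 h at 37 C; dead-cell protease cleavage of bis-AAF-R110 read by fluorescence (485/520); normalized to DMSO and 15 uM tetraoctylammonium bromide; AC50 from Hill fit.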

[7] = Cell Viability - LYMP2-004 (AID 966);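 note: plate controls were DMSO only for no effect and tetraoctylammonium bromide control for full effect; nearly all actives have a fitted effect of over 65% in size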
Procedure, shortened: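 Lymphoblastoid LYMP2-004 cells, 2500 per well, were preincubated for 5 hr and then treated with compound for 24 h at 37 C in complete medium. Viability was read as cellular ATP by CellTiter-Glo luminescence, and AC50 values were taken from Hill fits to concentration-response data.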

[8] = Cell Viability - LYMP2-021 (AID 974);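 note: compound exposure lasts 24 hours at 37 °C; % is set by controls: 0 for no effect and ±100 for the full control effect; nearly all actives have a fitted effect of over 55% in size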
Procedure, shortened: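 Human lymphoblastoid LYMP2-021 cells, 2500/well in complete medium, treated 24 hours at 37 C. Intracellular ATP by CellTiter-Glo luminescence (30 min, RT); AC50 from Hill fits of concentration-response.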

[9] = Cell Viability - LYMP2-012 (AID 982);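 note: cellular ATP by luciferase luminescence where a drop means cytotoxicity; cells exposed to compound for one day before reading; 0% = DMSO only and full loss = 92 µM tetraoctylammonium bromide; nearly all actives have a fitted effect of over 55% in size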
[10] = Cell Viability - LYMP1-002 - Assay at 40 hr (AID 994);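 note: 0% = DMSO only and full inhibition = 92 µM tetraoctylammonium bromide; nearly all actives have a fitted effect of over 60% in size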
Procedure, shortened: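 LYMP1-002 human lymphoblastoid cells (2500/well, complete medium) were treated with compounds for 40 hr at 37 C. Intracellular ATP was measured by CellTiter-Glo luminescence, and AC50 values came from Hill-equation fits of concentration-response data; tetraoctylammonium bromide was the positive control.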

[11] = molecular target: Vitamin D3 receptor (Homo sapiens) (UniProt P11473); experiment: qHTS assay for small molecule antagonists of vitamin D receptor signaling (AID 588541; calls by dose curve;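 note: receptor activated by calcitriol during compound treatment; % is set by controls: 0 for no effect and ±100 for the full control effect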)
Procedure, shortened: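 VDR-UAS-bla HEK293T cells in 2% charcoal-stripped FBS were stimulated with 1-alpha,25-dihydroxyvitamin D3 (3 nM final) plus compound for 16 h at 37 C. The beta-lactamase CCF4 readout was normalized to 50 nM agonist and DMSO, and Hill fits gave IC50.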

[12] = molecular target: Vitamin D3 receptor (Homo sapiens) (UniProt P11473); experiment: qHTS assay for small molecule agonists of vitamin D receptor signaling (AID 588543; calls by dose curve;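 note: 0% = DMSO basal and 100% = reference agonist control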)
Procedure, shortened: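 VDR-UAS-bla HEK293T cells, 2000/well, 2% charcoal-stripped FBS; compound titration 16 h at 37 C; CCF4 beta-lactamase ratio read. Normalized to 50 nM 1-alpha,25-dihydroxyvitamin D3 (100%) and DMSO; Hill fit gives EC50, efficacy.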

[13] = molecular target: Thyroid hormone receptor beta (Homo sapiens) (UniProt P10828); experiment: qHTS assay for small molecule agonists of thyroid hormone receptor beta signaling (AID 588545; calls by dose curve)
Procedure, shortened: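 Agonist-mode beta-lactamase reporter assay, HEK 293 cells, 2% charcoal/dextran FBS; cells plated 4 hrs, compound 18 hrs at 37 C, CCF4 2 hrs RT. Normalized to 10 nM T3 (100%) and DMSO (0%); Hill fit gives EC50, efficacy.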

[14] = qHTS assay for small molecule antagonists of retinoid X receptor alpha signaling (AID 588546; active = well fitted inhibition curve with a large enough effect in the signal ratio, with a control signal flat, not every such curve was filed as active; the % refers to the signal ratio;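 note: cells stimulated with 9-cis-retinoic acid as agonist; % is set by controls: 0 for no effect and ±100 for the full control effect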); settings: HEK293T RXRa-UAS-bla, beta-lactamase ratio, antagonist mode; measured here: W530 green channel, cytotoxicity proxy
Procedure, shortened: (§1)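 Beta-lactamase reporter inhibition, read as CCF4 fluorescence ratio (ex 405, em 460/530 nm) after 2 h at RT. HEK293T UAS-bla cells, 2500/well, were stimulated with 9-cis-RA at 500 or 100 nM final alongside test compound for 18 h at 37 C.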

[15] = molecular target: Retinoic acid receptor RXR-alpha (Homo sapiens) (UniProt P19793); experiment: as above; settings: HEK293T RXRa-UAS-bla, beta-lactamase ratio, antagonist mode
Procedure, shortened: as §1

[16] = molecular target: Tumor necrosis factor (Homo sapiens) (UniProt P01375); experiment: qHTS assay to identify small molecules that stimulate Tumor Necrosis Factor-alpha (TNF-alpha) secretion (AID 651757; active = well fitted curve in the direction sought with a large enough effect in the signal ratio; the % refers to the signal ratio; note: 0% is about no effect)
Procedure, shortened: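 THP-1 cells (3000/well) exposed to compounds 17 hrs at 37 C. Secreted TNF-alpha detected by HTRF with cryptate- and XL665-labeled anti-TNF-alpha antibodies after 3 hr at room temperature.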

[17] = molecular target: Nuclear receptor ROR-gamma (Homo sapiens) (UniProt P51449); experiment: qHTS assay for small molecule antagonists of the retinoid-related orphan receptor gamma (ROR-gamma) signaling pathway (AID 651802);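 note: luciferase reporter luminescence driven by ROR response element; % is set by controls: 0 for no effect and ±100 for the full control effect; nearly all actives have a fitted effect of over 60% in size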
Procedure, shortened: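 CHO cells with TET-inducible ROR-gamma and RORE-luciferase reporter, dosed then doxycycline-induced. After 16 h at 37C, One-Glo luminescence read; decreased signal indicates antagonism.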

[18] = qHTS assay for small molecule agonists of the antioxidant response element (ARE) signaling pathway measured by Nrf2-dependant transcriptional activity (AID 720636; active = well fitted curve in the direction sought with a large enough effect in the repeat runs; an effect the other way counts as inactive or inconclusive;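 note: HepG2 cells with an ARE-driven luciferase reporter; % of control where 0% means no effect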)
Procedure, shortened: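 ONE-Glo luminescence, read 30 min after reagent addition at room temperature, reflected ARE reporter activity in HepG2 cells that had been incubated with compound for 16 hr at 37 C in 1% dialyzed FBS.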

[19] = qHTS assay for small molecule antagonists of the retinoid-related orphan receptor gamma (ROR-gamma) signaling pathway - cell viability counter screen (AID 720652; active = well fitted curve in the direction sought with a large enough effect in the repeat runs; an effect the other way counts as inactive or inconclusive;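 note: compound exposure lasted 16 hr before ATP read; % is set by controls: 0 for no effect and ±100 for the full control effect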)
Procedure, shortened: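 CHO cells carrying TET-inducible ROR and RORE-luciferase reporter, plated 5 hr, then dosed with compound plus doxycycline. After 16 hr at 37 C, viability read as intracellular ATP by CellTiter-Glo luminescence.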

[20] = qHTS assay for small molecule activators of the human pregnane X receptor (PXR) signaling pathway (AID 720659; call rule not given here; note: 0% is about no effect)

Chain of Thyroid hormone receptor beta (Homo sapiens) (P10828 whole entry, looked up): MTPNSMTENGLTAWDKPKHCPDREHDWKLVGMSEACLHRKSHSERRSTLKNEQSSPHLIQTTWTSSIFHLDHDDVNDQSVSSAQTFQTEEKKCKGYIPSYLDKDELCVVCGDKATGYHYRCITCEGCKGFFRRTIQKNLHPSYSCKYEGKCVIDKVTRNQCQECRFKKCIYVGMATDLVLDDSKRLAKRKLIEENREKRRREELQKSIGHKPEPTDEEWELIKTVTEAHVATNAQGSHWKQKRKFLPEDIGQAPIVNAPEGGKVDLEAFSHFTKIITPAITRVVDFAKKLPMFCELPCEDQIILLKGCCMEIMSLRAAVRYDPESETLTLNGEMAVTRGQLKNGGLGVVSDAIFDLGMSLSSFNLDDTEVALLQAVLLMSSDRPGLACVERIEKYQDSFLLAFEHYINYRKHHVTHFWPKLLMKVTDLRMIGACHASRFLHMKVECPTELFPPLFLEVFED
Chain of Tumor necrosis factor (Homo sapiens) (P01375 whole entry, looked up): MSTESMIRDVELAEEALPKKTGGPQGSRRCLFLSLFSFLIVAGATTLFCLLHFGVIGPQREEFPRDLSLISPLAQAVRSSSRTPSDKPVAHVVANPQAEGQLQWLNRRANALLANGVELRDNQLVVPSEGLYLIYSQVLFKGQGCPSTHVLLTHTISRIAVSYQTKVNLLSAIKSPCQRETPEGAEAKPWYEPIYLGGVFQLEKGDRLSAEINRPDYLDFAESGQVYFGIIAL
Chain of Retinoic acid receptor RXR-alpha (Homo sapiens) (P19793 whole entry, looked up): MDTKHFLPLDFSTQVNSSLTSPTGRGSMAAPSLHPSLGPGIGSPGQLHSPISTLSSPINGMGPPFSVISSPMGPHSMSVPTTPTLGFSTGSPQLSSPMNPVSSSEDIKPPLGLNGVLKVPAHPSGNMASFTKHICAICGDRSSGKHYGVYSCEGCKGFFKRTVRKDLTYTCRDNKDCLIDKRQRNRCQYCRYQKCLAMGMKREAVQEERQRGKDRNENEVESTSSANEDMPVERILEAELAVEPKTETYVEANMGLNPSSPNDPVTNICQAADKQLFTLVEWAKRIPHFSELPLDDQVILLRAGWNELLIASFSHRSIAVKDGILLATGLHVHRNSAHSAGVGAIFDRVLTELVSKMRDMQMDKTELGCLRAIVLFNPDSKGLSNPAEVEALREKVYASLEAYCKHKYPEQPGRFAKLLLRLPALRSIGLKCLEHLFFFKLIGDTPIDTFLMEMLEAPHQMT
Chain of Cytochrome P450 3A4 (Homo sapiens) (P08684 whole entry, looked up): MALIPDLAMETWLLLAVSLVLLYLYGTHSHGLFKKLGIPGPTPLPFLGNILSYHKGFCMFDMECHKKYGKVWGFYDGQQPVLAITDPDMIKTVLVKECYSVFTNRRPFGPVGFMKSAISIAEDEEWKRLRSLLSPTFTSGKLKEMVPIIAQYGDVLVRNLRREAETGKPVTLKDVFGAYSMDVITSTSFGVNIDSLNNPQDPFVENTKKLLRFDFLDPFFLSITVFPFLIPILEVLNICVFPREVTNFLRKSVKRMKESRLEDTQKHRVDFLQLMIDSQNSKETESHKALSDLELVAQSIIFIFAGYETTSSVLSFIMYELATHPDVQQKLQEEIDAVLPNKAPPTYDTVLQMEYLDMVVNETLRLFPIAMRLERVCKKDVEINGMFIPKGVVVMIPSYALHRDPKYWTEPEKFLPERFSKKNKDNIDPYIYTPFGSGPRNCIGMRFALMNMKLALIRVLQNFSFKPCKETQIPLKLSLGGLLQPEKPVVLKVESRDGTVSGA
Chain of Nuclear receptor ROR-gamma (Homo sapiens) (P51449 whole entry, looked up): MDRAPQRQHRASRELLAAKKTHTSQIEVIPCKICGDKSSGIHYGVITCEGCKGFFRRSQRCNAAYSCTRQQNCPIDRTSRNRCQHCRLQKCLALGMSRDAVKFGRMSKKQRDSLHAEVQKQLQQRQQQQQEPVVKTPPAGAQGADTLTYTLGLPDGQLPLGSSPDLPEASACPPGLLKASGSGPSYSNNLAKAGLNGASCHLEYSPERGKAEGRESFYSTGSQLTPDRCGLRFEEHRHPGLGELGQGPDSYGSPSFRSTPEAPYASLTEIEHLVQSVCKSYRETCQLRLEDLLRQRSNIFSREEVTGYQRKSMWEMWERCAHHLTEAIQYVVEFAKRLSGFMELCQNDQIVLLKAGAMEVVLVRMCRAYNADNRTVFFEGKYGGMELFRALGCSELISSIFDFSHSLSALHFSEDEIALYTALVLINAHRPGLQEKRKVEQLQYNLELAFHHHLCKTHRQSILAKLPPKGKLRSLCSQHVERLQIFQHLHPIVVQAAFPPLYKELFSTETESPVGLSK
Chain of Vitamin D3 receptor (Homo sapiens) (P11473 whole entry, looked up): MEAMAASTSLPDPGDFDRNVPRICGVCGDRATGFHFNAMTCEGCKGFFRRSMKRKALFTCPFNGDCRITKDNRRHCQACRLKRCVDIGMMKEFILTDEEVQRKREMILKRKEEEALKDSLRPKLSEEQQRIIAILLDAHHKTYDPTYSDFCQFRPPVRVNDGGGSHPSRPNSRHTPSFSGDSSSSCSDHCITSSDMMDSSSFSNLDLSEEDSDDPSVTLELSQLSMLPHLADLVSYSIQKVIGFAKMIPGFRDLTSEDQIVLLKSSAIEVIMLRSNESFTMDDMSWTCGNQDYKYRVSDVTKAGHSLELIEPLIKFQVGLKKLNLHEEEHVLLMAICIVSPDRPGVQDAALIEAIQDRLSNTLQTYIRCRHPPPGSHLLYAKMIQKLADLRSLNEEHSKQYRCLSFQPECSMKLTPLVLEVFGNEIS

CCCCCC[N+](=O)[O-]
-11.1%: max response [14]
inactive: Potency [1] | Potency [2] | outcome [3] | Potency [4] | Potency [5] | Potency [6] | Potency [7] | Potency [8] | Potency [9] | Potency [10] | outcome [11] | outcome [12] | Potency [13] | max response [15] -13.3% | outcome [16] | Potency [17] | Potency [18] | Potency [19] | outcome [20]

C=C(Cl)CSC(=S)N(CC)CC
inactive: Potency [1] | Potency [2] | Potency [4] | Potency [6] | Potency [7] | Potency [9] | Potency [10] | outcome [11] | outcome [12] | Potency [13] | max response [15] 1.31% | outcome [16] | Potency [17] | Potency [18] | Potency [19] | outcome [20]
-2.71%: max response [14]

[N-]=[N+]=[N-]
inactive: Potency [2] | Potency [4] | Potency [5] | Potency [6] | Potency [8] | Potency [9] | Potency [10] | outcome [11] | outcome [12] | Potency [13] | max response [15] 13.8% | outcome [16] | Potency [18] | Potency [19] | outcome [20]
-3.73%: max response [14]

Nc1ccc(Cl)c(Cl)c1
2.84%: max response [14]
inactive: Potency [1] | Potency [2] | outcome [3] | Potency [4] | Potency [6] | Potency [7] | Potency [8] | Potency [9] | Potency [10] | outcome [11] | outcome [12] | Potency [13] | max response [15] -9.29% | outcome [16] | Potency [17] | Potency [18] | outcome [20]

CC(C)CON=O
inactive: Potency [1] | Potency [2] | Potency [5] | Potency [6] | Potency [7] | Potency [8] | Potency [9] | Potency [10] | outcome [11] | outcome [12] | max response [15] 8.37% | outcome [16] | Potency [18] | outcome [20]
-4.96%: max response [14]

Cc1cc(Cl)ccc1O
-5.47%: max response [14]
inactive: Potency [1] | Potency [2] | outcome [3] | Potency [4] | Potency [5] | Potency [6] | Potency [7] | Potency [8] | Potency [9] | Potency [10] | outcome [11] | outcome [12] | Potency [13] | max response [15] -5.53% | outcome [16] | Potency [18] | Potency [19] | outcome [20]

CCOS(C)(=O)=O
inactive: Potency [1] | Potency [2] | outcome [3] | Potency [4] | Potency [5] | Potency [6] | Potency [7] | Potency [8] | Potency [9] | Potency [10] | outcome [11] | outcome [12] | max response [15] -0.383% | outcome [16] | Potency [17] | Potency [18] | Potency [19] | outcome [20]
-8.7%: max response [14]

ClC=CCl
-4.87%: max response [14]
inactive: Potency [1] | Potency [2] | outcome [3] | Potency [4] | Potency [5] | Potency [6] | Potency [7] | Potency [8] | Potency [9] | Potency [10] | outcome [11] | outcome [12] | Potency [13] | max response [15] -1.6% | outcome [16] | Potency [17] | Potency [18] | Potency [19] | outcome [20]

BrC(Br)Br
-5.42%: max response [14]
inactive: Potency [1] | Potency [2] | Potency [4] | Potency [5] | Potency [6] | Potency [7] | Potency [8] | Potency [9] | Potency [10] | outcome [11] | outcome [12] | Potency [13] | max response [15] 20% | outcome [16] | Potency [17] | Potency [18] | Potency [19] | outcome [20]

Oc1cc(Cl)cc(Cl)c1
-2.61%: max response [14]
inactive: Potency [2] | outcome [3] | Potency [4] | Potency [5] | Potency [6] | Potency [7] | Potency [8] | Potency [9] | Potency [10] | outcome [11] | outcome [12] | Potency [13] | max response [15] -5.58% | outcome [16] | Potency [17] | Potency [18] | Potency [19] | outcome [20]

Nc1c(Cl)cc([N+](=O)[O-])cc1Cl
inactive: outcome [3] | Potency [4] | Potency [5] | Potency [6] | Potency [7] | Potency [8] | Potency [9] | Potency [10] | outcome [11] | outcome [12] | Potency [13] | max response [15] 5.54% and -6.63% | outcome [16] | Potency [18] | Potency [19] | outcome [20]
7.55% and -9.5%: max response [14]

C=CCBr
-4.43%: max response [14]
inactive: Potency [1] | Potency [2] | outcome [3] | Potency [4] | Potency [5] | Potency [7] | Potency [8] | Potency [9] | Potency [10] | outcome [11] | outcome [12] | Potency [13] | max response [15] 13.2% | outcome [16] | Potency [17] | Potency [18] | Potency [19] | outcome [20]

O=C(O)C(Cl)(Cl)Br
1.14%: max response [14]
inactive: Potency [1] | Potency [2] | Potency [4] | Potency [5] | Potency [6] | Potency [7] | Potency [8] | Potency [9] | Potency [10] | outcome [11] | outcome [12] | Potency [13] | max response [15] 1% | outcome [16] | Potency [17] | Potency [18] | Potency [19] | outcome [20]

C=CCCC#N
-6.48%: max response [14]
inactive: Potency [1] | Potency [2] | outcome [3] | Potency [4] | Potency [5] | Potency [6] | Potency [7] | Potency [8] | Potency [9] | Potency [10] | outcome [11] | outcome [12] | Potency [13] | max response [15] 17.4% | outcome [16] | Potency [17] | Potency [18] | Potency [19] | outcome [20]
